According to PubChem BioAssay (NCI):
The panel holds about 83,000 compounds, 20% with a hit somewhere; the sample as a whole holds those more often.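 Compound tested at a single concentration for 48 hours in 96-well plates; a percent growth value below 10 was scored as active.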 Values without a mark were called inactive. Calls of active or inactive are those of the source.

System: MDA-MB-468 breast
Assay: NCI-60 one-dose screen, 48 h (100 = growth as untreated, 0 = no growth, -100 = all killed)
Settings: 10 µM unless noted

| Compound | growth |
| --- | --- |
| CCCC(OC(C)=O)c1ccc2c(c1)OCO2 (centres undefined) | 103% |
| C#CCOc1ccc(/C=N\Nc2nc(-c3ccc(C)cc3)cs2)cc1OC | 70.7% |
| CN(C)CCCOc1ccc(OCCCN(C)C)c2c1C(=O)c1ccccc1C2=O | -33.7% (active) |
| COc1ccc(-c2cc(-c3ccc(Cl)cc3)c(C#N)c(=O)n2CCCCCC(=O)Nc2ccccc2N)cc1 | 53.1% |
| COC(=O)[C@H](C)NC(=O)[C@@H](OC)[C@@H]1Cc2cc3cc(OC4CC(OC5CC(O)C(O)C(C)O5)C(O)C(C)O4)c(C)c(O)c3c(O)c2C(=O)[C@H]1OC1CC(OC2CC(OC3CC(C)(O)C(O)C(C)O3)C(O)C(C)O2)C(O)C(C)O1 (some centres undefined) | -36.2% (active) |
| N#Cc1c(-c2ccccc2)cc(-c2ccccc2)n(CCCC(=O)Nc2ccccc2N)c1=O | 14.9% |
| C=C1C(=O)O[C@H]2[C@H]1CC/C(CNS(=O)(=O)c1cccc3ccccc13)=C\CC[C@@]1(C)O[C@@H]21 | 1.44% (active) |
| Nc1nonc1-c1nc2ccccc2n1Cc1ccc(F)cc1 | 23.6% |
| COc1ccc(-c2nnc3n(C)c(=O)c4ccccc4n23)cc1O | -2.48% (active) |
| O=C(Nc1cc(C(F)(F)F)cc(C(F)(F)F)c1)Nc1ccc2oc(=O)ccc2c1 | -5.53% (active) |
| CC(=O)c1ccc(-n2cc(CN3CCN(c4cc5c(cc4F)c(=O)c(C(=O)O)cn5C4CC4)CC3)nn2)cc1 | 72.5% |
| Cc1c(C(=O)/C=C/c2ccc(Cl)cc2)nnn1-c1ccc2oc(=O)ccc2c1 | 85.9% |
| CC(C)(C)c1nc2c(s1)c1nc(N)ncc1c1ccc(NS(=O)(=O)c3c(F)cccc3F)c(F)c12 | 60.2% |
| NS(=O)(=O)c1ccc(-n2nc(-c3ccc(Br)cc3)ccc2=O)cc1 | 66% [100 µM] |
| CCOC(=O)CSc1c([N+](=O)[O-])ncn1C | 91.1% |
| Cc1cc(C(=O)NOCCO)c(Nc2ccc(I)cc2F)n(C)c1=O | 114% |
| CC(=O)c1ccc(NS(=O)(=O)c2ccc([N+](=O)[O-])cc2)cc1 | 98.9% |

| Compound | growth |
| --- | --- |
| c1ccc(CP(Cc2ccccc2)c2ccccc2)cc1 | 98.6% |
| CCN1C(=O)N(CC)C2NC(SC)=NC21 (centres undefined) | 103% |
| COC(=O)[C@@]1(C)CC[C@]2(C)CC[C@]3(C)C4=CC=C5C(=CC(=O)C(O)=C5C)[C@]4(C)[C@@H](O)C[C@@]3(C)[C@@H]2C1 | 10.1% |
| O=C(Cc1ccccc1)c1ccc(Cl)cc1 | 124% |
| O=[N+]([O-])c1cccc(-c2nc(-c3ccc(Cl)cc3Cl)cn2-c2ccccc2)c1 | 22.2% |
| CC1(C)CC(=O)C2=C(C1)Nc1cc3c(cc1C2c1ccc(F)cc1)OCO3 (centres undefined) | 71.4% |
| CCN(CC)c1cn(-c2ccc(S(N)(=O)=O)cc2)nn1 | 91.9% |
| NC(=NCCCOc1ccc(F)cc1)Nc1ccc(Cl)c(Cl)c1 | 41% |
| Cc1c(Cl)cccc1NC(=O)c1sc2nc3c(cc2c1N)CN(Cc1ccccc1)CC3 | 29.1% |
| CC(C)[C@H]1CCC2=C3CC[C@]45OC(=O)[C@@]6(CCC(C)(C)C[C@H]64)CC[C@@]5(C)[C@]3(C)CC[C@@]21C | 76.4% [100 µM] |
| NC(N)=Nc1ccc(Oc2cccc(Nc3ccc(Br)c(C(F)(F)F)c3)c2)cn1 | -80.3% (active) |
| N#Cc1c(-c2ccc(Cl)cc2)csc1NC(=O)Nc1cccc(C(F)(F)F)c1 | 7.03% (active) |
| Cc1ccc2c(c1)C(C)Cc1c(N(C)C)ncnc1N2C (centres undefined) | 13% |
| Cc1cc(N[C@@H]2CCC[C@H](Nc3ccnc4cc(Cl)ccc34)C2)nc(N2CCCCCC2)n1 | -65.8% (active) |
| O=c1c2cc(Cl)ccc2oc2ccc(OCCCCCN3CCCCCC3)cc12 | 74.1% |
| O=[N+]([O-])c1ccc(NC(c2ccccc2)c2ccc3cccnc3c2O)cc1 (centres undefined) | -28.9% (active) |
| CN1C(=O)N(C)C2C1NN=c1s/c(=C\c3ccc(Br)cc3)c(=O)n12 (centres undefined) | 10.8% |
